What was measured:
Conditions in all cases: Compound Concentration (nM):1000
ROCK2 = system: ROCK2
ROS1 = system: ROS1
[1] = system: RPS6KA4(Kin.Dom.1-N-terminal)
[2] = system: RPS6KA4(Kin.Dom.2-C-terminal)
[3] = system: RPS6KA5(Kin.Dom.1-N-terminal)
[4] = system: RPS6KA5(Kin.Dom.2-C-terminal)
[5] = system: T1, RSK1(Kin.Dom.1-N-terminal)
T1 construct: gene RPS6KA1

[6] = system: T2, RSK1(Kin.Dom.2-C-terminal)
T2 construct: gene RPS6KA1

[7] = system: T3, RSK2(Kin.Dom.1-N-terminal)
T3 construct: gene RPS6KA3

[8] = system: T4, RSK2(Kin.Dom.2-C-terminal)
T4 construct: gene RPS6KA3

[9] = system: T5, RSK3(Kin.Dom.1-N-terminal)
T5 construct: gene RPS6KA2

[10] = system: T6, RSK3(Kin.Dom.2-C-terminal)
T6 construct: gene RPS6KA2

[11] = system: T7, RSK4(Kin.Dom.1-N-terminal)
T7 construct: gene RPS6KA6

[12] = system: T8, RSK4(Kin.Dom.2-C-terminal)
T8 construct: gene RPS6KA6

S6K1 = system: T9, S6K1
T9 construct: gene RPS6KB1

SBK1 = system: SBK1
SGK2 = system: SGK2
SGK3 = system: SGK3
SGK = system: T10, SGK
T10 construct: gene SGK1

SIK2 = system: SIK2
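Further: KINOMEscan scanMAX binding as percent activity remaining versus control; lower means stronger binding.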

Row | SMILES | Percent Control (ROCK2) | Percent Control (ROS1) | Percent Control [1] | Percent Control [2] | Percent Control [3] | Percent Control [4] | Percent Control [5] | Percent Control [6] | Percent Control [7] | Percent Control [8] | Percent Control [9] | Percent Control [10] | Percent Control [11] | Percent Control [12] | Percent Control (S6K1) | Percent Control (SBK1) | Percent Control (SGK2) | Percent Control (SGK3) | Percent Control (SGK) | Percent Control (SIK2)
1 | CC1=C(C(=O)Nc2ccc3[nH]ncc3c2)C(c2ccc3ccccc3c2)CC(=O)N1 (stereo not drawn) [GSK270822A] | 0% | 81% | 100% | 91% | 100% | 64% | 91% | 99% | 72% | 75% | 84% | 100% | 67% | 95% | 67% | 48% | 69% | 42% | 69% | 86%
2 | CCn1c(-c2nonc2N)nc2c(C#CC(C)(C)O)nc(OCCNC)cc21.Cl [GSK949675] | 78% | 100% | 100% | 5.9% | 91% | 34% | 100% | 100% | 97% | 72% | 99% | 100% | 100% | 100% | 100% | 96% | 100% | 92% | 94% | 90%
3 | COc1cccc(-n2ncc3c(N/N=C/c4ccncc4)ncnc32)c1 [GW784752X] | 84% | 100% | 100% | 70% | 100% | 100% | 94% | 100% | 100% | 86% | 100% | 98% | 94% | 100% | 93% | 63% | 83% | 77% | 57% | 75%
4 | NS(=O)(=O)c1ccc(N/N=C2\C(=O)Nc3ccc(Cl)cc32)cc1 [GW280670X] | 89% | 79% | 100% | 97% | 100% | 100% | 100% | 100% | 100% | 83% | 100% | 100% | 99% | 100% | 98% | 100% | 100% | 77% | 100% | 100%
5 | O=C(Nc1n[nH]c2nc(-c3ccc(O)cc3)c(Br)cc12)C1CC1 [SB-725317] | 98% | 91% | 100% | 1.2% | 100% | 43% | 100% | 100% | 65% | 97% | 96% | 100% | 19% | 100% | 100% | 100% | 100% | 88% | 100% | 100%
6 | NS(=O)(=O)c1ccc(N/N=C2\C(=O)Nc3ccc(C(=O)NCc4ccncc4)cc32)cc1 [GW300657X] | 56% | 100% | 87% | 42% | 100% | 19% | 94% | 83% | 79% | 87% | 100% | 80% | 56% | 80% | 78% | 37% | 81% | 12% | 36% | 100%
7 | CCc1ccc(Oc2nccc(-c3c(-c4ccc(F)cc4)ncn3C3CCNCC3)n2)cc1 [SB-242719] | 90% | 61% | 100% | 73% | 98% | 87% | 99% | 77% | 97% | 94% | 92% | 94% | 93% | 79% | 93% | 100% | 100% | 77% | 100% | 66%
8 | CC(C)COC(=O)c1ccc2c(c1)/C(=C/Nc1ccc(S(N)(=O)=O)cc1)C(=O)N2 [GW416981X] | 21% | 100% | 100% | 67% | 100% | 66% | 100% | 100% | 36% | 97% | 100% | 100% | 43% | 100% | 65% | 71% | 79% | 18% | 31% | 94%
9 | C/C(Nc1ccc(S(N)(=O)=O)cc1)=C1/C(=O)Nc2ccccc21 [GW335962X] | 69% | 76% | 96% | 85% | 100% | 100% | 100% | 92% | 52% | 89% | 83% | 82% | 47% | 86% | 60% | 100% | 71% | 26% | 21% | 90%
10 | COc1ccc2c(-c3ccnc(Nc4cccc(OC(F)(F)F)c4)n3)cnn2n1 [GW810372X] | 100% | 96% | 100% | 100% | 100% | 87% | 100% | 100% | 95% | 90% | 100% | 99% | 99% | 100% | 87% | 100% | 100% | 79% | 100% | 100%
11 | COc1cc(C=NNc2ncnc3c2cnn3-c2ccccc2)ccc1O [GW513184X] | 88% | 99% | 100% | 82% | 100% | 85% | 100% | 100% | 88% | 71% | 100% | 100% | 90% | 100% | 100% | 100% | 66% | 85% | 50% | 61%
12 | Cc1cc(O)cc(C)c1/C=C/c1cncc(C(N)=O)c1 [GW435821X] | 100% | 86% | 100% | 98% | 100% | 100% | 100% | 100% | 100% | 96% | 100% | 100% | 96% | 100% | 100% | 100% | 100% | 84% | 100% | 53%
13 | CC1=C(C(=O)Nc2ccc3[nH]ncc3c2)C(c2ccc(Cl)c(Cl)c2)CC(=O)N1 (stereo not drawn) [GSK299115A] | 0.1% | 98% | 100% | 82% | 100% | 60% | 100% | 81% | 75% | 89% | 100% | 89% | 69% | 80% | 67% | 73% | 81% | 48% | 72% | 87%
14 | Cl.O=C(Nc1ccc(Oc2ccc3[nH]c(NC(=O)c4ccccc4)nc3c2)cc1)Nc1cc(C(F)(F)F)ccc1F [GW709042A] | 85% | 67% | 100% | 77% | 100% | 88% | 100% | 100% | 100% | 90% | 100% | 100% | 99% | 100% | 52% | 100% | 100% | 90% | 100% | 100%
15 | O=C1Nc2ccc(C(=O)c3ccco3)cc2C1=Cc1cc(Cl)c(O)c(Cl)c1 [GW406108X] | 45% | 100% | 100% | 49% | 100% | 67% | 78% | 16% | 26% | 85% | 74% | 51% | 53% | 32% | 74% | 100% | 100% | 74% | 83% | 100%
16 | NS(=O)(=O)c1ccc(Nc2ncc(-c3ccccc3)o2)cc1 [GW572399X] | 91% | 100% | 100% | 89% | 100% | 100% | 100% | 100% | 98% | 98% | 100% | 100% | 96% | 100% | 100% | 100% | 93% | 60% | 48% | 100%
17 | CN1CCN(C(=O)c2ccc(NC(=O)Nc3ccc(N(C)c4ccnc(Nc5ccc(CS(C)(=O)=O)cc5)n4)cc3)cc2)CC1.Cl [GW830263A] | 1.5% | 57% | 82% | 74% | 100% | 87% | 100% | 93% | 57% | 86% | 84% | 89% | 74% | 84% | 37% | 65% | 73% | 79% | 57% | 56%
18 | CCS(=O)(=O)c1ccc(OC)c(Nc2ncc(-c3cccc(OC)c3)o2)c1 [GW580509X] | 88% | 92% | 100% | 100% | 100% | 100% | 100% | 100% | 100% | 100% | 100% | 100% | 94% | 100% | 100% | 100% | 100% | 91% | 100% | 91%
19 | COc1ccc(COc2ccc(Cc3cnc(N)nc3N)cc2OC)cc1 [GW632580X] | 95% | 82% | 100% | 77% | 97% | 87% | 100% | 100% | 100% | 100% | 79% | 89% | 98% | 93% | 85% | 100% | 95% | 72% | 100% | 93%
20 | COc1cc(/C=N/Nc2ncnc3[nH]ncc23)ccc1O [GW578748X] | 33% | 96% | 100% | 5.5% | 100% | 91% | 100% | 100% | 72% | 93% | 100% | 100% | 45% | 100% | 40% | 16% | 40% | 7.1% | 1.5% | 83%
21 | NS(=O)(=O)c1ccc(N/N=C2\C(=O)Nc3ccc(-c4cnco4)cc32)cc1 [GW276655] | 2.5% | 96% | 65% | 94% | 97% | 39% | 100% | 100% | 79% | 79% | 100% | 87% | 61% | 90% | 100% | 76% | 76% | 53% | 38% | 100%

— article PMC7826789 (International Journal of Molecular Sciences, 2021)
